# Measured values from PubChem BioAssay (Tox21).
# Records with an inconclusive call do not appear. Where a call stands in place of a potency, no number is given. Calls of active or inactive are those of the source. Calls follow the shape of the dose curve; as a rule, active = well fitted inhibition curve with a large enough effect in the signal ratio in the repeat runs (not every such curve was filed as active); inconclusive = weak or mixed curves, or effect the other way; inactive = no such curve, though single readings can be large or run the other way; the % refers to the signal ratio.
# Biological target: Estrogen receptor beta (Homo sapiens) (UniProt Q92731)
# Assay: qHTS assay to identify small molecule antagonists of the estrogen receptor beta (ER-beta) signaling pathway (AID 1259378)
# Conditions: ER-beta-UAS-bla HEK293T, beta-lactamase FRET ratio, 16 h; series mostly up to 92.4 µM
# Text: National Center for Advancing Translational Sciences [NCATS]
# NIH Chemical Genomics Center [NCGC]
# U.S. Environmental Protection Agency [EPA]
# National Institutes of Environmental Health Sciences [NIEHS]
# National Toxicology Program [NTP]
# U.S. Food and Drug Administration [FDA]
# Estrogen receptor (ER), a nuclear hormone receptor, plays an important role in development, metabolic homeostasis and reproduction. Two subtypes of ER, ER-alpha and ER-beta, have similar expression patterns with some uniqueness in both types. Endocrine disrupting chemicals (EDCs) and their interactions with steroid hormone receptors like ER causes disruption of normal endocrine function. To identify the compounds that inhibit ER signaling, an ER-beta-UAS-bla GripTite cell line (Life Technologies, Madison, WI, USA) containing a beta-lactamase reporter gene under the control of an UAS response element was used to screen Tox21 10K compound library.
# Tox21 Assay Protocol Summary:
# ER-beta-UAS-bla HEK293T cells were dispensed at 2,000 cells/4 uL of assay medium containing 2% charcoal stripped FBS per well into black wall/clear-bottom 1536-well plates using a Multidrop Combi (ThermoFisher Scientific, Waltham, MA) dispenser. After the assay plates were incubated at a 37C and 5% CO2 for 6 hr, 23 nL of compounds dissolved in DMSO, positive controls or DMSO only was transferred to the assay plate by a Pintool station (Kalypsys, San Diego, CA), followed by addition of 1 uL (1nM as final concentration) of 17-beta-estradiol (E2) in assay medium using a BioRAPTR FRD (Flying Reagent Dispenser, Aurora Discovery, San Diego, CA). The plates were incubated at 37C and 5% CO2 for 16 hr. Then 1 uL of LiveBLAzerTM B/G FRET substrate was added using a Flying Reagent Dispenser, the plates were incubated at room temperature for 2 hours, and fluorescence intensity was measured by an Envision plate reader (PerkinElmer, Shelton, CT).
# Potency is read from the fitted curve at half-maximal effect.
# Sequence of Estrogen receptor beta (Homo sapiens) (Q92731 whole entry, looked up): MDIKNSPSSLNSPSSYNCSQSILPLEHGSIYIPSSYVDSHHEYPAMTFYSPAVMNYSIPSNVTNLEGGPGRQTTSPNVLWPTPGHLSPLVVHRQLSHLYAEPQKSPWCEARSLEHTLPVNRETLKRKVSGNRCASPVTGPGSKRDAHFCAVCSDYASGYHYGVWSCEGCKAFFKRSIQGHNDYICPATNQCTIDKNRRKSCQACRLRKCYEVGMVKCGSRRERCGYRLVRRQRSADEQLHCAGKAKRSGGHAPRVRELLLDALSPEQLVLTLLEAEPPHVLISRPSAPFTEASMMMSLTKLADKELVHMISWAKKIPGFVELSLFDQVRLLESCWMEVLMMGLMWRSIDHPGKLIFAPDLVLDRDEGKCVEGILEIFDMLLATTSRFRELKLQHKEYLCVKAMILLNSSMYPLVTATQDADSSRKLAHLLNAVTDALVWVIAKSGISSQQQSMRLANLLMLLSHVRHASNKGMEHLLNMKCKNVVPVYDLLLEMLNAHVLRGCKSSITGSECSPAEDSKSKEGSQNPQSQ
row,Compound,Potency
1,C=CCOc1nc(OCC=C)nc(OCC=C)n1,inactive
2,[O-][N+](=Nc1ccccc1)c1ccccc1,inactive
3,CCCOc1ccccc1-c1nc2n[nH]nc2c(=O)[nH]1,inactive
4,O=C(O)c1cccc(C(=O)O)n1,inactive
5,O=C(CCOCCOCCOCCOCCC(=O)Nc1c(I)cc(I)c(C(=O)O)c1I)Nc1c(I)cc(I)c(C(=O)O)c1I,inactive
6,CC(=O)N[C@@H](CCC(N)=O)C(=O)O,inactive
7,CCCCCCOC(=O)CC(CC(=O)OCCCCCC)(OC(=O)CCC)C(=O)OCCCCCC,inactive
8,Fc1ccccc1-c1ccccc1,inactive
9,OC/C=C/c1ccccc1,inactive
10,C=C[Si](OC)(OC)OC,inactive
11,C=CCOCC(O)CS(=O)(=O)O (stereo not given),inactive
12,c1ccc(SCCSc2ccccc2)cc1,inactive
13,CC1=CCC2C(C1)C2(C)C (stereo not given),inactive
14,NC(=O)c1ncn([C@@H]2O[C@H](CO)[C@@H](O)[C@H]2O)c1O,inactive
15,CCCCCCOC(=O)c1ccccc1O,inactive
16,Cn1cnc2c(=O)[nH]c(N)nc21,inactive
17,Nc1cc(N)cc(C(=O)O)c1,inactive
18,CC(C)(O)Cc1ccccc1,inactive
19,COC[C@H](c1ccc(C(F)(F)F)cc1)N1CCN(C2(C)CCN(C(=O)c3c(C)ncnc3C)CC2)C[C@H]1C,inactive
20,CCCCCOC(=O)Nc1nc(=O)n([C@@H]2O[C@H](C)[C@@H](O)[C@H]2O)cc1F,inactive

row,Compound,Potency
1,C#CC(C)(O)CC(C)C (stereo not given),inactive
2,CCC(=O)Nc1cccc(N)c1,inactive
3,CC(CCO)CCCC(C)(C)O (stereo not given),inactive
4,O=C(O)c1ccc[n+]([O-])c1,inactive
5,Cc1nccn1CC1CCc2c(c3ccccc3n2C)C1=O (stereo not given),inactive
6,CCN(CC)C(=O)c1ccc(O)c(OC)c1,inactive
7,CO[Si](OC)(OC)OC,inactive
8,N#CCc1ccccc1[N+](=O)[O-],inactive
9,OC1OC[C@@H](O)[C@H](O)[C@H]1O (stereo not given in full),inactive
10,COc1cccc(Br)c1,inactive
11,CC(C)(O)c1ccccc1,inactive
12,C(=C(c1ccccc1)c1ccccc1)c1ccccc1,1.54 µM (active)
13,CCCc1ccccc1O,inactive
14,Nc1ccn(C2CO[C@H](CO)O2)c(=O)n1 (stereo not given in full),inactive
15,O=C1CC2(CCCC2)CC(=O)N1,inactive
16,CCCCCCCCC=O,inactive
17,O=c1[nH]c2ccccc2c(=O)n1CCCl,inactive
18,C=C(C)[C@@H]1CCC2=CC(=O)C[C@@H](C)[C@]2(C)C1,inactive
19,CC1=CC(=O)CCC1,inactive
20,O=C(O)/C=C/c1ccc(Cn2ccnc2)cc1,inactive
